Screens (PubChem BioAssay)
Most compounds without a hit are left out; they make up all but 2.4% or so of the library.
DYRK1A inh: blocks rat Dyrk1A kinase activity; ADP-Glo luminescence, NFATc1 peptide; inhibition, % at 12.5 µM; hit rate 0.43% among 310,000;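 also: plate controls were vehicle with enzyme for no effect and no enzyme for full effect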
NSD2 inh: blocks human histone methyltransferase NSD2 | inhibition, % at 12.5 µM | NSD2 peptide methylation, AlphaScreen, 120 min | hit rate 0.54% among 310,000
Target sequence (O96028 whole entry, looked up): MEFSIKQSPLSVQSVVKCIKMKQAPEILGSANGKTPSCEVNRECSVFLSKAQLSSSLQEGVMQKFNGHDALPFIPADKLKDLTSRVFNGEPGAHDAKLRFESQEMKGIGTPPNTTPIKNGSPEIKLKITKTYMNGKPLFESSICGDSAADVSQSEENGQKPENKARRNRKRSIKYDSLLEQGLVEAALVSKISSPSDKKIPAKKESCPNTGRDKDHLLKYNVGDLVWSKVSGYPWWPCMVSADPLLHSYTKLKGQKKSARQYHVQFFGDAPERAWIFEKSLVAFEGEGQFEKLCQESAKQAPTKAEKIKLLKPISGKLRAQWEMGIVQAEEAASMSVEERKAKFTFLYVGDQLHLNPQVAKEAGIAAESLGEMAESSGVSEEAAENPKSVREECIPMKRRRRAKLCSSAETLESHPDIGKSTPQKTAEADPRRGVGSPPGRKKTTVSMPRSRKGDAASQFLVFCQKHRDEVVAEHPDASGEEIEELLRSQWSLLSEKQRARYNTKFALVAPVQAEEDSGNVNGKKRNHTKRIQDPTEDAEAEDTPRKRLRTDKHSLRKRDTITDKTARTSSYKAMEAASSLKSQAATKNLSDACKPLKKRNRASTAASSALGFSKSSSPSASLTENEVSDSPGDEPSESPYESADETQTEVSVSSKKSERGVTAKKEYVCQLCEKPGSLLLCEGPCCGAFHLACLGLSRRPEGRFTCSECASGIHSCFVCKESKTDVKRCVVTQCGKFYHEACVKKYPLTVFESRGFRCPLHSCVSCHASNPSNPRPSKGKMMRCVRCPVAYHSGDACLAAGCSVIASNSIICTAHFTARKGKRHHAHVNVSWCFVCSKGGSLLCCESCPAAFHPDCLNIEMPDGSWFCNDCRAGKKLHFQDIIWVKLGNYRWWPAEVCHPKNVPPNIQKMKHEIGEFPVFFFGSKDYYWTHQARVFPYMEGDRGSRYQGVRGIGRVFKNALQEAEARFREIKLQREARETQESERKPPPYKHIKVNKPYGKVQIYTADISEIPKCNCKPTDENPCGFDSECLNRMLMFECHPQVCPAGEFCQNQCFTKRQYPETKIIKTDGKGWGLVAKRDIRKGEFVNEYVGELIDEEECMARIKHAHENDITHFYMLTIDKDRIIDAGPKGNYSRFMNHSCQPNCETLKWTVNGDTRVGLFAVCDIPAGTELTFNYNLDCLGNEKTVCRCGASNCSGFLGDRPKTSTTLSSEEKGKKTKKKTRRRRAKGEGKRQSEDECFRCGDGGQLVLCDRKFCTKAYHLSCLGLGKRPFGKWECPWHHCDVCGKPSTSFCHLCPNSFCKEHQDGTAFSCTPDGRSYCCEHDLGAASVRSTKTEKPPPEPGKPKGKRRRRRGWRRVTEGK
MITF TRPM1 HTS: increases MITF-driven TRPM1 promoter luciferase signal; hit rate 0.75% among 300,000; SK-MEL-5 TRPM1-promoter luciferase, 24 h; % of positive control, neutral wells = 0; activation, % at 12.5 µM;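 active = mean activation of at least 80% with every replicate also reaching 80%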;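 also: 0% = neutral control wells and 100% = parthenolide positive control wells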
Wnt bcat act: activators of Wnt/beta-catenin signaling; hit rate 1.2% among 300,000; Wnt/beta-catenin reporter cell assay, activator, plate reader; AID 743398; activation, % at 9.35 µM; in the data active = activation above about 30%, passing the limit was not always enough;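 also: 0% = neutral control wells and 100% = positive control wells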
INS-1E GSIS act: GLuc luminescence reporter in INS-1E cells, primary screen for activators of glucose-dependent secretion of insulin. INS-1E GLuc reporter insulin secretion, 2-3 h. activation, % at 16.6 µM. hit rate 0.61% among 370,000. AID 743287;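 active = lowest replicate activation of at least 40%, so every replicate reaches that level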;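 also: 0% = median of neutral control wells and 100% = median of IBMX positive control wells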
miR122 inh: inhibitors of miR-122 in Huh7 cells; Huh7 miR-122 Renilla luciferase sensor, 48 h; neutral wells = 0, positive control = 100; activation (reporter increase), % at 12.5 µM; hit rate 0.3% among 340,000; AID 602342;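 active = mean replicate activation score at least 90 and every replicate individually at or above 90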;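 also: higher luciferase means less miR-122 activity so hits act as miR-122 inhibitors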
Active calls of the source: *; [ ] = remark or other dose. Rule as the data show it, unless noted: active = inhibition above about 50%; inactive = the rest.

What do the screens show for `CCCC(=O)Nc1ccc2c(c1)C(=O)N(C)[C@H]1CC[C@@H](CC(=O)NCC(F)(F)F)O[C@H]1CO2`?
INS-1E GSIS act: 11.5; miR122 inh: 143.3*[16.7 µM]

Results for C[C@@H]1CCCCO[C@@H](CN(C)S(=O)(=O)c2cccs2)[C@@H](C)CN([C@@H](C)CO)C(=O)c2cc(NC(=O)C3CCCCC3)ccc2O1 ?
INS-1E GSIS act: 0.8; miR122 inh: 5.4[16.7 µM]

Results for COC(=O)C1=C(C)N(Cc2cccc(C(F)(F)F)c2)C(=NCc2ccc(C(F)(F)F)cc2)NC1c1ccc(Cl)cc1 (stereo not drawn) ?
Wnt bcat act: -28.1

What do the screens show for `c1ccc(Nc2c3c(nc4ccccc24)CCC3)cc1`?
DYRK1A inh: -1.0; NSD2 inh: 1.6; MITF TRPM1 HTS: 6.0; Wnt bcat act: -1.8; INS-1E GSIS act: 6.7

Results for Cc1ccccc1C(=O)NCCSc1ccccc1 ?
DYRK1A inh: 3.5; NSD2 inh: -2.2; MITF TRPM1 HTS: 95.6*; INS-1E GSIS act: -30.3; miR122 inh: 5.8

What do the screens show for `O=C(Nc1ccc2c(c1)[C@H]1C[C@@H](CC(=O)N3CCc4ccccc4C3)O[C@@H](CO)[C@H]1O2)c1ccc2c(c1)OCO2`?
INS-1E GSIS act: -11.5; miR122 inh: -3.8[16.7 µM]

Results for CCC(=O)N1C[C@H](O)COC[C@H]2O[C@@H](CC(=O)NC)CC[C@@H]21 ?
miR122 inh: 1.7[16.7 µM]

How did CCOC(=O)CN1C(=O)[C@]2(OCCC=C[C@H]2C)c2ccccc21 do in these assays?
Wnt bcat act: 3.5; INS-1E GSIS act: 350.8*

How did CN1C(=O)c2cc(NC(=O)c3ccc(Cl)cc3)ccc2OC[C@@H]2O[C@@H](CC(=O)O)CC[C@@H]21 do in these assays?
INS-1E GSIS act: 0.9; miR122 inh: -11.7[16.7 µM]

Results for COc1ccc(C(=O)Nc2ccc3[nH]ncc3c2)cc1 ?
DYRK1A inh: 7.6; NSD2 inh: 1.4; Wnt bcat act: 0.4; INS-1E GSIS act: 8.9; miR122 inh: -10.4

What do the screens show for `C=CCn1cnc2c(nnn2-c2ccc(OC)c(OC)c2)c1=O`?
NSD2 inh: -1.1; MITF TRPM1 HTS: 4.3; Wnt bcat act: -2.7; INS-1E GSIS act: 25.6

What do the screens show for `COc1c(Cl)cccc1-c1cn2ccc(C)cc2n1`?
DYRK1A inh: 6.4; NSD2 inh: 22.4; MITF TRPM1 HTS: 69.2; Wnt bcat act: 57.2*; INS-1E GSIS act: 0.2

Results for Cc1ccc(-c2cnc3c(c2)C(=O)N([C@@H](C)CO)C[C@@H](C)[C@H](CN(C)CC2CCCC2)O3)cc1 ?
INS-1E GSIS act: 1.4; miR122 inh: -0.7[16.7 µM]

How did CS(=O)(=O)N1CC2(C1)[C@@H](c1ccccc1)[C@@H](CO)N2Cc1ccccc1 do in these assays?
INS-1E GSIS act: 3.5

Results for C[C@@H]1CCCCO[C@@H](CN(C)C(=O)Nc2ccc3c(c2)OCO3)[C@H](C)CN([C@H](C)CO)C(=O)c2cc(NC(=O)Cc3ccccc3)ccc2O1 ?
INS-1E GSIS act: -21.9; miR122 inh: -3.8[16.7 µM]

How did O=C(CSc1ccccn1)c1ccc2c(c1)OCO2 do in these assays?
DYRK1A inh: 14.7; NSD2 inh: -0.9; Wnt bcat act: 47.3*; miR122 inh: -3.7

Results for CC(=O)NC1=C(N(C)C2CCS(=O)(=O)C2)C(=O)c2ccccc2C1=O (stereo not drawn) ?
DYRK1A inh: 0.6; NSD2 inh: 106.5*; MITF TRPM1 HTS: -63.5; Wnt bcat act: -12.5; miR122 inh: -8.8

What do the screens show for `Cc1c(NC(=O)NC2CCCCC2)cccc1[N+](=O)[O-]`?
DYRK1A inh: -1.0; NSD2 inh: -2.1; MITF TRPM1 HTS: 9.6; Wnt bcat act: -1.0; INS-1E GSIS act: 18.5; miR122 inh: 157.2*

How did CC(C)CC(NC(=O)c1ccc(Cl)cc1)C(=O)OCC(=O)c1ccc2c(c1)NC(=O)CO2 (stereo not drawn) do in these assays?
DYRK1A inh: 3.0; NSD2 inh: -2.0; MITF TRPM1 HTS: -55.7; INS-1E GSIS act: 460.6*; miR122 inh: -5.7

What do the screens show for `N#CCCN1CCN(C(=S)c2ccc(-c3cccc(Cl)c3)o2)CC1`?
DYRK1A inh: 38.4; NSD2 inh: 2.6; MITF TRPM1 HTS: 58.8; miR122 inh: 3.8
